Calls of active or inactive are those of the source. Unless noted, the rule behind the calls is not given here.
Legend:
[1] = test system: XIP peptide (Xip251-270) binding; experiment: XIP fragment 251-270 binding compounds – biochemical, small-molecule microarray, fluorescence 635/667 nm, 0.1 µg/mL protein, primary screen (AID 1182); settings: fluorescent protein binding, 635 nm, higher = more signal, called active from +8 up or from −8 down
XIP peptide (Xip251-270) = experiment: compounds binding XIP fragment 251-270 – biochemical, small-molecule microarray, fluorescence 635/667 nm, 0.5 µg/mL protein, primary screen (AID 1183); settings: fluorescence 635 nm, higher = more signal
[2] = blood-stage malaria parasite viability loss – strain 3D7, DAPI fluorescence, 100 nL, primary screen (AID 1184);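 note: parasites grown inside human red blood cells in medium with human serum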; settings: P. falciparum 3D7 growth, 3 d, higher = more signal
[3] = molecular target: Homeobox protein Hox-A13 (Mus musculus) (UniProt Q62424); experiment: disruptors of Hoxa13 oligonucleotide interaction – biochemical, fluorescence polarization, labeled oligonucleotide, primary screen (AID 1185); settings: Hoxa13:DNA binding, 15 min, higher = more signal, called active from +8 up or from −8 down
[4] = blockers of DNA damage checkpoint Chk1 activation – imaging, HeLa, hydroxyurea, phospho-Chk1 antibody, percent positive cells, primary screen (AID 1186); settings: hydroxyurea-induced phospho-Chk1 immunofluorescence imaging, higher = more signal
[5] = blockers of DNA damage checkpoint Chk1 activation – imaging, HeLa, hydroxyurea, phospho-Chk1 nuclear intensity, primary screen (AID 1187); settings: hydroxyurea-induced phospho-Chk1 immunofluorescence imaging, higher = more signal

Sequence of Homeobox protein Hox-A13 (Mus musculus) (Q62424 whole entry, looked up): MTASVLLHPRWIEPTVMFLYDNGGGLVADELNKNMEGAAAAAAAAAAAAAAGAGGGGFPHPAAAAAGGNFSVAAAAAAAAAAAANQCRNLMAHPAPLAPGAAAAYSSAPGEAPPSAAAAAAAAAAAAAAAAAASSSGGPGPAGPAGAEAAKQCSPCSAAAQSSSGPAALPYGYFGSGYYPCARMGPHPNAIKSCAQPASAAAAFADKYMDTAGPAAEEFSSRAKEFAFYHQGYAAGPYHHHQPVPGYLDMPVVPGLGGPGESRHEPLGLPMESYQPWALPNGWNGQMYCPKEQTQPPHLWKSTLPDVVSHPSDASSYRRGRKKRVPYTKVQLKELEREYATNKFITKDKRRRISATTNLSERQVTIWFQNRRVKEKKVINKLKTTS

| Structure (SMILES) | composite z-score [1] | composite z-score (XIP peptide (Xip251-270)) | z-score [2] | z-score [3] | z-score [4] | z-score [5] |
| --- | --- | --- | --- | --- | --- | --- |
| CCCNC(=O)[C@@H]1c2ccccc2C(=O)N(Cc2ccc(OC(F)(F)F)cc2)[C@H]1c1ccc(CO)cc1 | 0.688 (inactive) | 0.835 | -0.997 | -3 (inactive) | -0.615 (inactive) | -0.366 (inactive) |
| [N-]=[N+]=Nc1ccccc1[C@@H]1OC(c2ccc(OCCCO)cc2)=N[C@]1(Cc1ccccc1)C(=O)N1CCCCC1 | 3.82 (inactive) | 0.806 | -2.38 | -4.3 (inactive) | -0.23 (inactive) | -0.606 (inactive) |
| CCCCN1CC=CC23O[C@@H]4/C=C\CCC(C)OC(=O)C4[C@H]2C(=O)N(CCCO)[C@@H]3C1=O (stereo not given in full) | -0.571 (inactive) | 0.214 | 0.544 | -3.97 (inactive) | 0.331 (inactive) | -0.112 (inactive) |
| COc1cccc(C)c1NC(=O)O[C@H]1[C@H](OC(=O)Nc2ccccc2-c2ccccc2)[C@H](OC(=O)Nc2ccccc2-c2ccccc2)[C@@H](OC)O[C@@H]1CO | 0.201 (inactive) | 0.729 | -2.51 | -1.28 (inactive) | -0.8 (inactive) | -1.12 (inactive) |
| COc1ccc([Si](C)(C)[C@@H]2[C@@H](CCO)O[C@]3(C(=O)N(Cc4ccccc4)c4ccc(N5C(=O)c6cccc7cccc5c67)cc43)[C@H]2C)cc1 | 0.533 (inactive) | 0.541 | -2.76 | -0.268 (inactive) | -0.991 (inactive) | -0.379 (inactive) |
| CCCC[C@@H](O)C1=C(COC)C[C@H]2C(=O)N(Cc3ccccc3)C(=O)[C@H]2[C@H]1CO | 1.47 (inactive) | 0.782 | 0.553 | -4.13 (inactive) | -0.187 (inactive) | 0.274 (inactive) |
| COc1ccc(C#Cc2ccc3c(c2)[C@]2(C(=O)N3)[C@H](c3ccc(OCCO)cc3)N3[C@H](c4ccccc4)[C@H](c4ccccc4)OC(=O)[C@H]3[C@@H]2C(=O)NC[C@H](O)c2ccccc2)cc1 | 0.47 (inactive) | 0.691 | -1.78 | -1.01 (inactive) | -0.387 (inactive) | -0.263 (inactive) |
| CCOC(=O)C1=CC[C@@H](c2ccccc2)N(S(=O)(=O)c2ccc(C)cc2)[C@H]1c1ccccc1 | 0.267 (inactive) | 0.528 | -1.67 | 0.268 (inactive) | 0.339 (inactive) | -1.24 (inactive) |
| COCCCNC(=O)[C@@H]1c2ccccc2C(=O)N(C(C)C)[C@H]1c1ccc(CO)cc1 | 0.147 (inactive) | -0.0343 | -0.324 | -1.03 (inactive) | -0.244 (inactive) | -0.504 (inactive) |
| COc1ccccc1CN1C(=O)c2ccccc2[C@](Cc2ccccc2I)(C(=O)O)[C@@H]1c1ccc(CO)cc1 | 0.382 (inactive) | 0.798 | -0.0897 | -5.51 (inactive) | -0.138 (inactive) | 0.142 (inactive) |
| COc1ccc(CCNC(=O)[C@@]2(Cc3ccccc3I)c3ccccc3C(=O)N(C3CCCCC3)[C@H]2c2ccc(CO)cc2)cc1 | 0.898 (inactive) | 0.372 | -2.22 | -2.56 (inactive) | -0.312 (inactive) | -0.543 (inactive) |
| O=C(C1N=C(c2ccc(OCCCO)cc2)N(c2ccccc2)O1)N1CCCCC1 (stereo not given) | 2.64 (inactive) | 0.814 | -0.603 | -3.7 (inactive) | -0.216 (inactive) | 0.153 (inactive) |
| COc1ccc(CCNC(=O)[C@@H]2c3ccccc3C(=O)N(C3CCCCC3)[C@H]2c2ccc(CO)cc2)cc1 | 0.09 (inactive) | 0.658 | -1.76 | -3.32 (inactive) | 0.183 (inactive) | -0.0923 (inactive) |
| CC(=O)NCCCC[C@@H]1NC(=O)[C@@H]2C[C@H](C(=O)NCCCCCN)[C@H](c3cccc(OCCO)c3)N2C1=O | 0.845 (inactive) | 0.878 | 0.0297 | -2.54 (inactive) | -1.16 (inactive) | -0.913 (inactive) |
| COCCOC(=O)N1C(=O)[C@@]2(c3cc(C#CC4(O)CCCCCC4)ccc31)[C@H](c1ccc(O)cc1)N1[C@H](c3ccccc3)[C@H](c3ccccc3)OC(=O)[C@H]1[C@@H]2C(=O)N1CCN(c2ncccn2)CC1 | 0.0849 (inactive) | 0.699 | -1.99 | -1.62 (inactive) | 0.13 (inactive) | 0.232 (inactive) |
| O=C1CS(=O)(=O)C(c2cccc([N+](=O)[O-])c2)N1c1ccccc1 (stereo not given) | 0.784 (inactive) | 0.263 | 0.66 | 0.011 (inactive) | -0.346 (inactive) | -0.291 (inactive) |
| CC(C)C[C@@H]1NC(=O)[C@@H]2C[C@H](C(=O)NCCCCCCN)[C@H](c3cccc(OCCO)c3)N2C1=O | 1.6 (inactive) | 0.891 | -0.969 | -3.79 (inactive) | -0.349 (inactive) | -0.207 (inactive) |
| COC(=O)[C@@H]1N=C(c2ccc(OCCCO)cc2)O[C@@H]1c1ccccc1 | 0.178 (inactive) | 0.759 | -0.641 | -4.34 (inactive) | -0.4 (inactive) | -0.301 (inactive) |
| CC(C)C(O)C1C=CC2C(=O)N(c3ccccc3)C(=O)C2N1Nc1ccccc1 (stereo not given) | 1.33 (inactive) | 0.852 | -0.752 | -4.18 (inactive) | 0.436 (inactive) | 0.581 (inactive) |
| COC(=O)[C@@]1(Cc2ccc(OC)cc2)[C@H]2c3cc(C(=O)N(C)C)n(Cc4ccc(C)o4)c3C[C@H]2CN1C(=O)c1ccccc1 | 0.223 (inactive) | 0.0805 | -0.952 | -4.5 (inactive) | 0.046 (inactive) | 0.304 (inactive) |
| [N-]=[N+]=Nc1ccccc1[C@@H]1OC(c2ccc(OCCCO)cc2)=N[C@]1(Cc1ccccc1)C(=O)O | 0.315 (inactive) | 0.721 | -1.85 | -4.29 (inactive) | -0.178 (inactive) | 0.168 (inactive) |
| O=C(NCCN1CCOCC1)[C@@H]1c2ccccc2C(=O)N(Cc2ccccc2Cl)[C@H]1c1ccc(CO)cc1 | -0.121 (inactive) | -0.209 | -0.879 | -4.26 (inactive) | -0.0685 (inactive) | 0.227 (inactive) |
| CC(C)c1ccc(NN2C(C(O)c3ccc(C#N)cc3)C=CC3C(=O)N(c4ccccc4)C(=O)C32)cc1 (stereo not given) | 0.105 (inactive) | 0.752 | 0.109 | -2.79 (inactive) | 0.879 (inactive) | 0.815 (inactive) |
| NC(=O)[C@@]1(Cc2ccccc2)COC(c2ccc(OCCCO)cc2)=N1 | 0.198 (inactive) | -0.959 | 0.0597 | -2.25 (inactive) | 0.279 (inactive) | 0.382 (inactive) |
| COC(=O)C1=CC(CCCO)=CC(c2ccc(CN3CCCC3)cc2)N(Cc2cccc(OC(F)(F)F)c2)C=C1C(=O)OC (stereo not given) | 1.68 (inactive) | 0.677 | -2.09 | -5.07 (inactive) | -0.268 (inactive) | -0.184 (inactive) |
